# Compound activity as filed in PubChem BioAssay.
# Pf growth 96h: inhibits malaria parasite growth, 96 h. Potency, µM (doses to about 28.7 µM), without a hit: top-dose activity change, negative = inhibition, usual class: inhibitors. AID 504834. actives 6.9% (n = 320,000). P. falciparum luciferase reporter growth, 96 h; note: potency is the fitted concentration of half-maximal effect; % is set by controls: 0 for no effect and ±100 for the full control effect
#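 Two-generation exposure (96 h) targets delayed-death phenotype. Reporter parasites carrying integrated firefly luciferase, in red cells at 2% hematocrit and 0.05% parasitemia final, kept at 37 C, 5% CO2; luminescence loss indicates inhibition.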
# Sm TGR inh: inhibitors of Schistosoma mansoni thioredoxin glutathione reductase; Q962Y6; purified TGR, DTNB reduction, TNB absorbance 405 nm; Potency, µM (series often up to 114 µM), for the others: at the highest dose activity change, negative = inhibition, hits mostly inhibitors; actives 3% (n = 360,000); note: potency is the fitted concentration of half-maximal effect; % is set by controls: 0 for no effect and ±100 for the full control effect; nearly all actives have a fitted effect of over 60% in size
#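 First, TGR (20 nM dispensed) and NADPH were mixed with compound. Second, a 15 min room-temperature incubation followed. Third, further NADPH and then DTNB were added to start the reaction. Finally, TNB absorbance was monitored kinetically.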
# Pf growth 48h: inhibits P. falciparum growth in the first generation, 48 h; P. falciparum luciferase growth in erythrocytes, 48 h; actives 5.9% (n = 310,000); Potency, µM (doses to about 28.7 µM), for inactives: at the highest dose activity change, negative = inhibition, most hits filed as inhibitors; AID 504832; note: potency is the fitted concentration of half-maximal effect; % is set by controls: 0 for no effect and ±100 for the full control effect
#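 Erythrocytes infected with P. falciparum carrying an integrated firefly luciferase reporter (2% hematocrit, 0.1% parasitemia final) were exposed to compounds in RPMI 1640 with 0.5% Albumax at 37 C, 5% CO2. Growth inhibition was scored as reduced luminescence.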
# Shiga toxin inh: Shiga toxin inhibition | inhibition, % at 38.7 µM | Vero cells, Shiga toxin protein synthesis inhibition reporter | AID 2315 | actives 9.2% (n = 290,000); in the data active = inhibition mostly above about 28%, no sharp cut-off; inactive = mostly below about 43%; note: 0% is about no effect
# CHX counter: affects cycloheximide protein synthesis inhibition readout, counter-screen. AID 2314. cell reporter, cycloheximide protein synthesis inhibition counterscreen. max response, %. actives 12% (n = 300,000); in the data active = max response mostly above about 13%, no sharp cut-off; inactive = mostly below about 14%; note: read at 38.3 µM for the half of the compounds with a filed dose; 0% is about no effect
# NS1 inh: blocks influenza NS1 protein function. Potency, µM (series often up to 46.1 µM), inactives show at the highest dose activity, positive = more growth. actives 0.4% (n = 270,000); calls by dose curve; note: potency is the fitted concentration of half-maximal effect; actives are rising curves; nearly all actives have a fitted effect of over 50% in size
#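 Recovery from NS1-induced slow growth read by OD600 in budding yeast switched to galactose assay medium (pH 6.0, -URA) at 1:100 dilution. Compound 23 nl per well; the matching strain lacking NS1 serves as control.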
# Starred values were filed as active, the others as inactive; ? = inconclusive; . = not tested or not shown; [ ] = remark or other dose. Shown are actives, neighbours in structure and some others; about 21% of the full set was active somewhere. Unless noted, calls come from the whole dose curve; as a rule, active = well fitted curve in the direction sought with a large enough effect; inconclusive = small, poorly fitted or top-dose-only effect, or another doubt; inactive = no such curve, though single readings can be large; an effect the other way counts as inactive or inconclusive.
SMILES,Pf growth 96h,Sm TGR inh,Pf growth 48h,Shiga toxin inh,CHX counter,NS1 inh
CN(C(=O)Oc1ccc(C(C)(C)C)cc1)c1ccccc1,?,1%,?,59*,19*,-8%
O=C(CNC(=O)c1ccccc1)N/N=C/c1ccc([N+](=O)[O-])o1,?,?,4.7µM*,1,10,3%
Cc1cccc(C(=O)N2CCC(=O)N([C@H](COCc3cccc(Cl)c3)Cc3ccccc3)CC2)c1,.,.,.,-14,5,.
O=C(CCc1nc(-c2ccccc2)no1)NC1CCCCC1,.,-20%,19%,29,12*,-17%
O=C(NC1C(=O)NNC1c1ccc(Cl)cc1)c1ccc(F)cc1 (stereo unspecified),-22%,-14%,9%,-2,2,-1%
O=S(=O)(c1ccccc1)c1nc(NCc2cccnc2)sc1Cl,?,1%,?,-8,0,.
Cc1ccc(C(=O)N2CCC(N3CCN(Cc4ccc(F)cc4)C(=O)C3=O)CC2)cc1,.,-6%,.,.,.,.
O=C(Nc1nccs1)c1ccc(-c2ccc(Cl)cc2Cl)o1,-12%,-2%,-27%,50*,26*,-3%
Cc1ccc(NC(=O)NCCN2CCCCC2)cc1Cl,?,1%,-2%,1,13*,5%
O=C(NCc1ccc2c(c1)OCO2)c1nn(-c2ccccc2)c(=O)c2ccccc12,0.74µM*,16%,-25%,24,-2,6%
C=Cc1ccc(CSc2nc(-c3ccccc3Cl)nc3c2Cc2c(CO)cnc(C)c2O3)cc1,.,-5%,.,.,.,.
CCc1nc2ccc(C(=O)NCCc3ccc(OC)cc3)cc2nc1CC,-5%,3%,-2%,29,1,-10%
COc1ccc(-c2nnc(SCC(=O)N3CCCC(C)C3)o2)c(OC)c1 (stereo unspecified),.,-12%,?,22,-1,-21%
CCOC(=O)c1cc(-c2ccccc2)n(CCC(=O)Nc2ccc(Cl)c(C(F)(F)F)c2)c1C,.,17%,.,.,.,.
C/C(=N\NC(=O)C1(C)CC1(Br)Br)c1cccc(NC(=O)c2ccc(C)o2)c1 (stereo unspecified),-21%,1%,?,52*,28*,-34%
CSc1ncccc1C(=O)N1CCCC(C(=O)c2cc(F)ccc2F)C1 (stereo unspecified),9.3µM*,6%,-11%,-5,-2,3%
CC(C)CN1C(=O)c2ccc(NC(=O)c3ccccc3F)cc2C1=O,.,23%,?,21,8,-4%
O=C(CCN1C(=O)c2ccccc2S1(=O)=O)Nc1ccc(C(=O)O)cc1,10µM*,4%,36%,-3,1,3%
Oc1ccc(-c2csc(Nc3ccccn3)n2)cc1,?,10%,180%,122*,43*,-42%
CC(=O)Nc1ccc(NC(=O)c2cnn(-c3ccccc3)c2C2CCN(C(=O)OC(C)(C)C)CC2)cc1,.,5µM*,.,.,.,.
CC(C)(C)C(=O)Cn1ncc(Cl)c(Cl)c1=O,?,40µM*,?,-31,-14,.
COc1ccc(N2CCN(C(=O)CSc3nnc(-c4ccc5[nH]c(C)c(C)c5c4)o3)CC2)cc1,3.3µM*,1%,?,-8,-2,-19%
COc1cc(OC)c(Nc2nc3ccc(C(=O)c4ccccc4)cc3n3c(C)nnc23)cc1Cl,.,-3%,.,.,.,.
Cc1cc(C)c2c(N)c3ccccc3nc2n1,106%,8%,15µM*,73,3,-21%
N#CCC(=O)N/N=C\c1ccc(OC/C=C/c2ccccc2)cc1,60%,2%,32%,30,27*,-2%
SMILES,Pf growth 96h,Sm TGR inh,Pf growth 48h,Shiga toxin inh,CHX counter,NS1 inh
CC1(C)CCC2=C(O1)c1ccccc1C(=O)C2=O,.,.,.,.,.,-1%
COc1ccc(NC(=O)Cn2nc3c(cc2=O)CCCC3)cc1Cl,.,10%,.,.,.,.
CCCCN(C)C(=O)CCCCn1c(=O)[nH]c2cc(OCC)c(OCC)cc2c1=O,?,2%,10µM*,-15,-2,-2%
COc1ccc(C(=O)Oc2c(OC)cc(C(=S)N3CCOCC3)cc2OC)cc1OC,-36%,-23%,-1%,.,-2,-3%
O=C(O)c1cc(-c2cccs2)[nH]n1,-23%,.,-2%,-2,-6,0%
NC(=O)c1ccccc1N/C=C/C(=O)c1ccccc1,0%,?,258%,56*,47*,-32%
C/C=C/c1ccc(OCCCn2cncn2)c(OC)c1,6%,-12%,27%,27,11*,-1%
CCCCCCCNC(=O)C1(CC2CC(c3ccc(Cl)cc3)=NO2)CCN(C(=O)CCCCCBr)CC1 (stereo unspecified),12µM*,-23%,32%,11,-2,-31%
COc1cccc(OC)c1C(=O)NC(C)C12CC3CC(CC(C3)C1)C2 (stereo unspecified),?,0%,.,-9,0,-51%
Cc1nc2ccccc2c(=O)n1/N=C/c1ccco1,?,-14%,35%,13,11,.
CCn1ccc2cc(S(=O)(=O)N3CCC(C(=O)NCc4ccc(F)cc4)CC3)ccc21,.,4%,.,.,.,.
O=C(c1ccccc1)c1ccccc1N1C(=O)C=CC1=O,-14%,0.56µM*,?,17,10,-76%
CC(CN1CCCCC1)OC(=O)c1cccc(F)c1 (stereo unspecified),11%,-17%,32%,28*,18*,-9%
CCN1CCN(Cc2cc(=O)oc3ccc(C)cc23)CC1,24%,1%,2%,-7,-4,2%
CCc1cc2c(NCCO)ncnc2s1,.,-21%,8%,-17,-3,7%
CN1C2CCC1/C(=C\c1ccc(F)cc1)C(=O)/C2=C/c1ccc(F)cc1,-3%,-11%,0.83µM*,-17,-5,-9%
CC(OC(=O)c1ccc(Cl)c([N+](=O)[O-])c1)C(=O)N1CCN(Cc2ccccc2)CC1 (stereo unspecified),?,-14%,12µM*,.,.,.
COc1ccc(S(=O)(=O)N2CCCCC2)cc1NC(=O)Cc1c[nH]c2ccccc12,8.3µM*,-1%,?,-3,3,?
CC(=O)c1ccc(OCC(=O)Nc2ccc3nc(C)sc3c2)cc1,-12%,-4%,-43%[1.15 µM],-3,-3,10%
Cc1cc(C)c2nc(NC(=O)c3ccc([N+](=O)[O-])o3)sc2c1,?,-11%,?,.,-2,-8%
O=S(=O)(c1ccc(-c2ccon2)s1)N1CCCC1,19%,-2%,-7%,-12,-3,2%
CCOc1cc(CNc2ccc(N3CCOCC3)cc2)cc(Br)c1OCC,?,-11%,?,-12,-3,7%
COc1cc(OC)cc(C(=O)NC(=S)Nc2ccc3[nH]c(=O)[nH]c3c2)c1,-1%,-19%,-2%,19,-7,15%
O=C(Nc1cccc(O)c1)c1cc(-c2ccccc2Cl)on1,0%,1%,0%,-12,6,-21%
CC1(c2ccccc2)NC(=O)N(CC#N)C1=O (stereo unspecified),9%,5%,-22%,14,-3,0%
CCCCOc1cc(C(=O)OCCN(CC)CC)ccc1N,66%,-3%,-19%,.,.,.
